# Screens deposited in PubChem by National Center for Advancing Translational Sciences (NCATS).
# The list is not random: actives were taken first. Their share in the collection is about 2.3%.
# USP1 inh = USP1/UAF1 (human) deubiquitinase inhibition; AID 743255; O94782; 0.23% of 390,000 active; recombinant USP1/UAF1, Ub-Rhodamine cleavage fluorescence; Potency, µM (highest dose often 57.1 µM), inactives show at the highest dose activity change, negative = inhibition, usual class: inhibitors; also: potency is read from the fitted curve at half-maximal effect; nearly all actives have a fitted effect of over 60% in size
# Target sequence (O94782 whole entry, looked up): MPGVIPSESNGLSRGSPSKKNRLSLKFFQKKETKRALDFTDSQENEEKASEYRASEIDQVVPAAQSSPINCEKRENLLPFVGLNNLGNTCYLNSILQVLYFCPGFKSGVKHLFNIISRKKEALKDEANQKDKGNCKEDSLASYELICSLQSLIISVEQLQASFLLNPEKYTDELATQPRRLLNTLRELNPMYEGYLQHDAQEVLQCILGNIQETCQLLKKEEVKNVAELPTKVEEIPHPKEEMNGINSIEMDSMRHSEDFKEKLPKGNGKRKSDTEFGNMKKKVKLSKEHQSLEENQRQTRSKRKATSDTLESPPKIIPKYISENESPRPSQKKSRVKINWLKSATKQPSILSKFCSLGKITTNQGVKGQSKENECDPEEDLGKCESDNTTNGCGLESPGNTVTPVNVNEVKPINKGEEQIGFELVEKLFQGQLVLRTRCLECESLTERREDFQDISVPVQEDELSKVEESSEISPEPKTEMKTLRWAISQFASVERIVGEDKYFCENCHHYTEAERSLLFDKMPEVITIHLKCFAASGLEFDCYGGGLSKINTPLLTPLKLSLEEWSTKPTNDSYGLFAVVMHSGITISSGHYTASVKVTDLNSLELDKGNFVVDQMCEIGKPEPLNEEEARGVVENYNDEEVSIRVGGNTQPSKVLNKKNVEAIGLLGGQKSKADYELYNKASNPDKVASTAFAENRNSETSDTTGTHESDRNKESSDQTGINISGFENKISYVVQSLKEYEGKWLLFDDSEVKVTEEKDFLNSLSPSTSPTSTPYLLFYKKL
#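 1 nM enzyme complex + cpd, 15 min RT; start with Ub-Rho 150nM final; kinetic fluorescence ex 480/em 540, 6 reads q60 s. Buffer 50mM HEPES pH 7.8, 0.5mM EDTA, 0.1 mg/ml BSA, 1mM TCEP, 0.01% Tween-20.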
# Tau ThT inhib = inhibitors of human tau fibril formation, thioflavin T binding | AID 1460 | 2.1% of 270,000 active | P10636 | recombinant tau K18 P301L, heparin-induced fibrillization, ThT fluorescence | Potency, µM (titrated, usually from 57.4 µM), inactives show at the highest dose activity, negative = inhibition, hits mostly inhibitors; also: potency is read from the fitted curve at half-maximal effect; nearly all actives have a fitted effect of over 55% in size
#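 Tau K18 P301L fragment (15 uM unlabeled plus 0.24 uM Alexa 594-labeled) in 100 mM sodium acetate pH 7 with compound, fibrillization induced by 20 uM heparin for 6 hr at 37 C. Thioflavin T (30 uM) added, fluorescence read after 1 hr (ex 450, em 510 nm).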
# Tau fluor counter = counter-screen for tau fibril formation inhibitors; AID 1463; Potency, µM (top dose mostly 57.7 µM), for inactives: at the highest dose activity change, negative = decrease; 0.93% of 280,000 active; tau K18 P301L Alexa594 fluorescence, heparin fibrillization; also: potency is read from the fitted curve at half-maximal effect; nearly all actives have a fitted effect of over 55% in size
#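 Human tau K18 P301L (15 uM unlabeled, 0.24 uM Alexa 594-labeled) in 100 mM sodium acetate pH 7 with 20 uM heparin, 6 hr at 37 C. ThT 30 uM added, 1 hr ambient; Alexa 594 FP and total fluorescence read at 555/632 nm.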
# Tau FP inhib = blocks human tau fibril formation measured by polarization; K18 P301L tau heparin fibrillization, Alexa594 FP, 6 h; Potency, µM (series often up to 57.7 µM), without a hit: at the highest dose activity, negative = inhibition, actives largely listed as inhibitors; 0.39% of 280,000 active; AID 1468; also: potency is read from the fitted curve at half-maximal effect; nearly all actives have a fitted effect of over 55% in size
#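 Recombinant K18 P301L […], labeled with Alexa 594 at 0.24 uM over 15 uM unlabeled; heparin inducer 20 uM final; 37 C, 6 hr; FP endpoint.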
# Coupling enz = inhibits coupling enzyme system, counter-screen for aldolase hits; coupling enzyme system counterscreen, AmpLite Red fluorescence; activity change, negative = inhibition, % at 58.2 µM, hits read low; 0.67% of 290,000 active; AID 2472; in the data active = activity change below about -30%
#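 First, compound is pin-transferred into glyceraldehyde-3-phosphate coupling-enzyme reagent at 57.5 uM final and held 10 min at RT. Next, substrate, coupling system and AmpLite Red are added. After 20 min RT, fluorescence (525/598 nm) is read.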
# * hit, by the source's call; u = inconclusive; x = no result given; [ ] = remark or other dose. Unless noted, calls follow the shape of the dose curve; as a rule, active = well fitted curve in the direction sought with a large enough effect; inconclusive = small, poorly fitted or top-dose-only effect, or another doubt; inactive = no such curve, though single readings can be large; an effect the other way counts as inactive or inconclusive. % is scaled to controls: 0 for no effect and ±100 for the full control effect.
SMILES,USP1 inh,Tau ThT inhib,Tau fluor counter,Tau FP inhib,Coupling enz
C/C(=C\C(=S)Nc1ccccc1)Nc1ccc2ccccc2c1,-12%,13µM*,u,u,-37*
CC(=O)[C@@H]1[C@@H](C(=O)c2ccc(C)cc2)[C@]2(C(=O)Nc3ccccc32)[C@H]2C=Cc3cc(F)ccc3N12,-25%,14µM*,u,u,-26
COc1cccc(NC(=O)Cn2c(=O)n(Cc3ccc4c(c3)OCO4)c(=O)c3oc4ccccc4c32)c1,0%,u,u,28µM*,x
CCN1CCN(C(=O)C(C)Nc2cc(Cl)c(OC)cc2OC)CC1 (stereo not drawn),-5%,u,-21%,u,-43*
COc1ccc(NC(=O)c2cc(S(=O)(=O)N3CCCCC3)ccc2N2CCCCC2)cn1,-32%,-5%,-13%,-11%,-35*
O=[N+]([O-])c1ccc(COc2cccc3cccnc23)cc1,-17%,x,x,x,-9
CC1CCCN(C(=S)Nc2ccc(F)cc2)C1 (stereo not drawn),-4%,6%,7%,3%,4
Cc1ccc(CS(=O)(=O)c2ncc(Cl)c(C(=O)Nc3nc4ccc(F)cc4s3)n2)cc1,-22%,14µM*,-24%,-11%,x
COc1cc(/C=C(\C#N)c2nc3ccc(C)cc3[nH]2)c([N+](=O)[O-])cc1OC,-15%,14µM*,u,13%,-4
CN1C2C=C3C(C#N)=C(N)C(C#N)(C#N)[C@@H](c4cccc(F)c4)[C@@H]3C1CC2 (stereo partly drawn),-18%,20µM*,-9%,u,-7
Cc1cc(CNC(=O)COc2ccccc2)c2ccccc2n1,-4%,5%,3%,7%,3
Cc1ccccc1NC(=O)Cn1c(=O)n(CCC(=O)N2CCc3ccccc3C2)c(=O)c2ccccc21,-17%,8%,-8%,3%,x
O=S(=O)(Nc1nc2ccccc2nc1Nc1ccc2c(c1)OCCO2)c1cccs1,u,13µM*,u,15%,4
Cc1nc2ccc(N=NC3=C(O)CC(C)(C)CC3=O)cc2s1,-4%,u,-16%,6%,-3
C=CC[C@@H](CC(=O)N[C@H](CO)Cc1ccccc1)C(=O)N[C@@H](COC(=O)[C@@H](CC=C)Cc1ccc(F)cc1)Cc1ccccc1,-14%,x,x,x,x
O=C1/C(=C\c2ccc(O)cc2)SC(=S)N1c1cccnc1,-10%,u,-27%,-20%,3
COc1cc(NC(=O)c2ccnc(N)c2)cc(C(=O)Nc2cccc(C(F)(F)F)c2)c1,-21%,-6%,u,28µM*,4
O=C(Nc1cc(-c2ccc(F)c(F)c2)no1)c1ccccc1F,-13%,-5%,-4%,u,x
COC(=O)c1ccc(NC(=O)CSc2nnc3c4ccccc4n(C(C)C)c3n2)cc1,u,u,u,-12%,x
COc1cccc(C(=O)/C(C#N)=N/Nc2cccc(-c3ccnc(C)n3)c2)c1,-9%,5µM*,u,-2%,6
Cc1ccccc1CS(=O)(=O)CCC(=O)NCCCN1CCN(c2ccccc2F)CC1,-9%,-4%,-3%,-1%,3
Cc1cccc(N=C2NC(=O)/C(=C3/C(=O)N(C)c4ccccc43)S2)c1C,-17%,10µM*,u,2%,1
O=C1Nc2ccc(S(=O)(=O)NCCC3=CCCCC3)c3cccc1c23,-20%,-1%,-12%,-8%,-34*
COC(=O)C(=O)/C=C(\O)c1ccc(C)cc1,5%,22µM*,u,u,9
CCCCc1nc2c(c3c1C[C@H](C)OC3)CN(C(=O)c1cccnc1)CC2,x,3%[11.5 µM],-2%[11.6 µM],-2%[11.6 µM],0
SMILES,USP1 inh,Tau ThT inhib,Tau fluor counter,Tau FP inhib,Coupling enz
O=C(CCc1ccccc1O)N/N=C/c1ccc(Sc2cccc3cccnc23)o1,-23%,-10%,14µM*[quencher],u,-11
Cc1oc(-c2ccccc2)nc1CNC(=O)Nc1ccccc1,-8%,-5%,-21%,-9%,x
CCOC(=O)c1c(C)[nH]c(C)c1S(=O)(=O)N1CCCC(C(=O)Nc2ccc(OC)c(OC)c2)C1 (stereo not drawn),-19%,1%,-5%,-6%,x
O=[N+]([O-])c1cc(C(F)(F)F)ccc1NCCNC(=S)Nc1ccc(Cl)cc1,u,11µM*,7.1µM*[quencher],20µM*,-3
CCOC(=O)c1ccc(NC(=O)Nc2ccc(OC)c(OC)c2)cc1,-18%,u,13µM*[quencher],u,1
Cc1cc(C)c(NC(=O)Cn2c(=O)c3cccn3c3ccccc32)c(C)c1,-22%,u,u,7.9µM*,x
Brc1ccc(/C=N/Nc2nncc(-c3ccccc3)n2)o1,x,u,-8%,2%,3
COc1ccccc1-c1c(-c2ccc(O)cc2O)n[nH]c1C(F)(F)F,-16%,-6%,8.9µM*[quencher],1%,4
Cc1ccc2nc(-c3ccc(O)cc3)c(Nc3ccc4c(c3)OCCO4)n2c1,-13%,u,25µM*[quencher],16%,0
CC(C)(C)N1C(=O)c2ccc(C(=O)O)cc2C1=O,-3%,-3%,2%,4%,4
Cc1cc(/C=C2\SC(=S)NC2=O)c(C)n1C,-19%,u,-20%,3%,1
O=C(O)c1ccc2c(c1)C(=O)/C(=C/c1ccccc1)C2=O,u,u,-17%,0%,-1
CCOC(=O)c1c(C)oc2c1c(C(c1ccccc1)N1CCOCC1)c(O)c1ccccc12 (stereo not drawn),-11%,2%,1%,11%,-42*
O=C(CCSCc1cnn(-c2ccccc2)c1-n1cccc1)NCc1ccc(Cl)cc1,-9%,-8%,5%,0%,x
O=C(Nc1ccc(N2CCCC2)c(Cl)c1)c1ccc([N+](=O)[O-])cc1,-11%,u,u,3%,-2
O=C(Cn1ncc2c([nH]c3ccccc32)c1=O)NCCCN1CCN(c2ccc(F)cc2)CC1,-15%,-12%,-16%,7%,x
COC(=O)CSc1nc(N)c(C#N)c(-c2ccco2)c1C#N,-23%,u,-15%,-1%,-3
Cc1nc2c(O)cccc2cc1CO,-8%,-8%,-3%,-5%,-37*
O=c1c2ccc(Cl)cc2[nH]c(=S)n1CCC1=CCCCC1,-8%,-4%,-7%,-9%,1
CCOC(=O)C1=C(COC(=O)[C@H](C)NS(=O)(=O)c2ccc(NC(C)=O)cc2)NC(=O)NC1C (stereo partly drawn),-16%,x,x,x,x
CCOC(=O)C1=C(C)NC(=O)C1CC(=O)Nc1ccccc1 (stereo not drawn),x,6%,0%,2%,-42*
O=C1C(Cl)=C(N2CCCCC2)C(=O)N1c1ccccc1Cl,-10%,14µM*,u,20µM*,4
C/C(=N\NC(=O)c1ccc(N/N=C(\C)c2ccc(O)cc2)cc1)c1ccc(O)cc1,-24%,3.2µM*,16µM*[quencher],u,-1
COc1ccc(-c2csc(NNC3=NCCCCC3)n2)cc1,-6%,25µM*,-22%,u,-2
CCCc1cc2c(OC(=O)CC)c(-c3ccc(C(=O)OCC)o3)c(=O)oc2cc1OC,-23%,25µM*,-27%,5%,5
CNC(=O)C(=O)NCC1OCCCN1S(=O)(=O)c1ccc(F)cc1C (stereo not drawn),0%,x,x,x,x
